Results on 30 compounds are retold here after PubChem BioAssay (NCATS).

“And” between values parts separate entries of the source, which are not always exact repeats. Equal entries are not always repeated. Inconclusive results are not listed. Some compounds were tested as several samples or in several runs, with calls that do not always agree. The source made the active and inactive calls. Calls come from the whole dose curve; as a rule, active = well fitted curve in the direction sought with a large enough effect; inconclusive = small, poorly fitted or top-dose-only effect, or another doubt; inactive = no such curve, though single readings can be large; an effect the other way counts as inactive or inconclusive.

For experiment [1], the target named is Glutathione peroxidase 1 (Homo sapiens) (UniProt P07203). Description: Primary qHTS Assay for Inhibitors of Recombinant Selenoprotein Glutathione Peroxidase 1 (GPX1) (AID 1845191). For activity, negative = inhibition: % is set by controls: 0 for no effect and ±100 for the full control effect. Note: nearly all actives have a fitted effect of over 65% in size. Put shortly: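 GR-coupled readout: NADPH consumption tracked by fluorescence, ex 340/em 450 nm, at t=0 and after 15 min at RT. Final mix 10 nM GPX1, 1 mM GSH, 0.5 mM CHP, 0.5 mM NADPH, 100 nM GR, 0.01% BSA, following 30 min enzyme–compound preincubation.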
On the technique in general: Quantitative high-throughput screening tests each substance at several concentrations.

Experiment [2] can be described thus: NCATS anti-infectives library activity on HEK293 viability as a counter-qHTS vs the C. elegans viability qHTS (AID 1745854).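 Note: HEK293 cells exposed to compounds for 24 hr before the viability read; % is set by controls: 0 for no effect and ±100 for the full control effect.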 A digest of the protocol:
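Counter-screen for cytotoxicity: HEK293, 24 hr, 37C, compounds up to 41.7 uM final (a dilution series, 1:5). Readout CellTiter-Glo luminescence, 10 min RT. Digitonin control, 83.3 uM final.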

Experiment [3] addresses Luciferin 4-monooxygenase (Photinus pyralis) (UniProt P08659). In words: Primary firefly luciferase (FLuc) qHTS assay for identification of artifact compounds. (AID 1845220).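 For activity change, negative = inhibition: series mostly up to about 54 µM; plate controls were DMSO vehicle for no effect and no enzyme for full effect.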 Note: nearly all actives have a fitted effect of over 60% in size. A digest of the protocol: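 Enzymatic FLuc inhibition assay: compounds pre-exposed to luciferin/ATP (10 uM each) for 15 min, then purified P. pyralis enzyme at 10 nM added. Read-out: luminescence at 5 min.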

Experiment [4] can be described thus: Primary fluorescence-based thiol-reactive (MSTI) qHTS assay for identification of artifact compounds. (AID 1845221).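 For activity change, negative = thiol reactive: series mostly up to about 54 µM; thiol-reactive compounds lower the probe fluorescence signal.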 Note: nearly all actives have a fitted effect of over 65% in size. Note: potency is the fitted concentration of half-maximal effect. A digest of the protocol:
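In PBS pH 7.4 with 2% DMSO, each compound met 4 uM MSTI for one hour at ambient temperature, shielded from light, before fluorescence detection.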

For experiment [5], the target named is Phospholipid hydroperoxide glutathione peroxidase GPX4 (Homo sapiens) (UniProt P36969). In words: Primary qHTS Assay for Inhibitors of Recombinant Selenoprotein Glutathione Peroxidase 4 (GPX4) (AID 1845192). For activity change, negative = inhibition: series mostly up to about 50 µM; % is set by controls: 0 for no effect and ±100 for the full control effect. Note: nearly all actives have a fitted effect of over 65% in size. Note: potency is the fitted concentration of half-maximal effect. Put shortly: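 Steps: GPX4 plus compound, 30 min RT; add GR/GSH/NADPH master mix; start with cumene hydroperoxide; read 340/450 nm fluorescence at 0 and 15 min. Finals were 200 nM GPX4, 1 mM GSH, 0.5 mM CHP, 0.5 mM NADPH, 100 nM GR.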

Experiment [6] concerns Nanoluciferase (engineered Oplophorus gracilirostris luciferase). Description: Primary Nanoluciferase (NLuc) qHTS assay for identification of artifact compounds. (AID 1845222).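 Note: NLuc secreted into diluted conditioned medium of S16 cells; series mostly up to about 54 µM; 0% = DMSO and -100% = no enzyme.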 Put shortly: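 S16 cell supernatant NLuc, 1:55; cpds qHTS; 15 min RT dark; Nano-Glo substrate 1:100, 5 min; luminescence; Hill fit of % inhibition.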

Sequence of Glutathione peroxidase 1 (Homo sapiens) (P07203 whole entry, looked up): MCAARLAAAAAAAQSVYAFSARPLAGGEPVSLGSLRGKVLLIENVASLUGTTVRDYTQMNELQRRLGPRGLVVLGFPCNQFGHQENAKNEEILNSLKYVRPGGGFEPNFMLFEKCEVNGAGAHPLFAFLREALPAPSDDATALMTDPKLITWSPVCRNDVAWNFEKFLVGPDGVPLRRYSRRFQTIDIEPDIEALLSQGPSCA
Sequence of Phospholipid hydroperoxide glutathione peroxidase GPX4 (Homo sapiens) (P36969 whole entry, looked up): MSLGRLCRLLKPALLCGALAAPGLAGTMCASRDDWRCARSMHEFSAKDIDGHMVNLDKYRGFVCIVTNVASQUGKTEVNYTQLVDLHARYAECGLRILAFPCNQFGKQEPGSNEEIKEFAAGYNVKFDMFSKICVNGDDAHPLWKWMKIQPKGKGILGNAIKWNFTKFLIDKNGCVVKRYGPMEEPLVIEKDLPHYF

Consider `O=C(O)Cc1cccc(OCCCN(Cc2cccc(C(F)(F)F)c2Cl)CC(c2ccccc2)c2ccccc2)c1`, for which the Potency result in experiment [1] is “inactive”.

Take `COc1ccc2nc3cc(Cl)ccc3c(Nc3cc(CN4CCCC4)c(O)c(CN4CCCC4)c3)c2n1`: the Potency entry in experiment [1] was “inactive”.

`CCC(C)SSc1ncc[nH]1` (configuration not stated): the Potency entry in experiment [1] is “inactive”.

`Fc1ccc(CNc2ncnc3ccc(F)cc23)cc1`: the compound was classed as inactive in experiment [2]. Moreover, the Potency entry in experiment [1], in experiment [3] and in experiment [4] was “inactive” in each case.

Turning to `CC(C)Oc1cc(Nc2nc(N[C@@H](C)c3ccc(F)cn3)ncc2Cl)[nH]n1`, in experiment [1], the Potency entry is “inactive”.

For `CCCCOCCOc1nc(-c2ccc(C(=O)O)c(F)c2)sc1C`, the Potency result in experiment [1] and in experiment [5] was “inactive” in each case.

For `C[C@@H]1C[C@H]2[C@@H]3CCC4=CC(=O)C=C[C@]4(C)[C@@]3(F)[C@@H](O)C[C@]2(C)[C@@]1(O)C(=O)CO`, the Potency result in experiment [1] and in experiment [5] was “inactive” throughout.

As for `Cc1cccc2c1CC[C@H](CN1CCC(c3c(Cl)cccc3Cl)CC1)C[C@@H]2O`, the Potency entry in experiment [1], in experiment [5], in experiment [3] and in experiment [4] was “inactive” each time.

Turning to `CC(C)(C)c1nc(-c2cccc(NS(=O)(=O)c3c(F)cccc3F)c2F)c(-c2ccnc(N)n2)s1`, the Potency entry in experiment [1], in experiment [3], in experiment [4] and in experiment [6] was “inactive” throughout. In experiment [5], the Potency entry is “inactive and 12.8 µM (active) and 11.2 µM (active)”.

For `CN(C)CCOc1cc(-c2cn[nH]c2)ccc1NC(=O)C1COc2ccccc2O1` (configuration not stated), the Potency entry in experiment [1], in experiment [5], in experiment [3] and in experiment [4] was “inactive” each time.

As to `N#Cc1c(N(CC(=O)O)CC(=O)O)sc(C(=O)O)c1CC(=O)O`, in experiment [1], the Potency result is “inactive”. Moreover, the activity change, negative = inhibition in experiment [5] is 4.92% [at 0.409 µM] (inactive).

`COc1ccc(Cn2ccc3ccc(C(=O)NO)cc32)cc1`: the Potency entry in experiment [1], in experiment [5] and in experiment [3] was “inactive” throughout.

For the compound `COc1cc(Nc2nc3ccccc3nc2NS(=O)(=O)c2ccc(NC(=O)c3ccc(C)c(OC)c3)cc2)cc(OC)c1`, the Potency entry in experiment [1], in experiment [5] and in experiment [3] was “inactive” each time.

`COC(=O)Nc1ccc(-c2nc(N3CCOCC3)c3cnn(C4CCN(C(=O)OC)CC4)c3n2)cc1`: the Potency entry in experiment [1] and in experiment [5] was “inactive” throughout.

Consider `O[C@@H](COc1cccc2ncccc12)CN1CCN(C2c3ccccc3[C@@H]3[C@H](c4ccccc42)C3(F)F)CC1` (some centres not stated), for which the Potency entry in experiment [1], in experiment [5], in experiment [3] and in experiment [4] was “inactive” in each case.

Turning to `Cc1nc2c([nH]1)CCN(C(=O)c1ccc(NC(=O)c3ccccc3-c3ccccc3)cc1)c1ccccc1-2`, the Potency result in experiment [1], in experiment [5], in experiment [3] and in experiment [4] was “inactive” each time.

With `CC1=C(C(=O)Nc2cc3cn[nH]c3cc2F)C(c2ccc(C(F)(F)F)cc2)CC(=O)N1` (configuration not stated), the Potency entry in experiment [1], in experiment [5], in experiment [3] and in experiment [4] was “inactive” throughout.

In the case of `O=C(CO)N1CCC(c2[nH]nc(-c3ccc(Cl)cc3)c2-c2ccncn2)CC1`, the Potency entry in experiment [1], in experiment [5], in experiment [3], in experiment [4] and in experiment [6] was “inactive” in each case.

In the case of `CN1C(=O)C(Cc2c[nH]c3ccccc23)NC1=S` (configuration not stated), the Potency result in experiment [1], in experiment [5] and in experiment [3] was “inactive” in each case.

For `Cn1cnc(-c2cc3nccc(Oc4ccc(NC(=S)NC(=O)Cc5ccccc5)cc4F)c3s2)c1`, the Potency result in experiment [1], in experiment [3], in experiment [4] and in experiment [6] was “inactive” each time. Also, the Potency entry in experiment [5] was “inactive and 7.18 µM (active)”.

As for `O=C1C(c2c(O)[nH]c3ccccc23)=Nc2ccccc21`, the Potency entry in experiment [1], in experiment [5] and in experiment [3] was “inactive” throughout. For the same compound, the Potency in experiment [4] is 184 nM (active).

As for `O=C(Nc1cccc(C(F)(F)F)c1)Nc1cc(S(=O)(=O)NC2CC2)ccc1-c1ccsc1`, the Potency result in experiment [1], in experiment [5], in experiment [3], in experiment [4] and in experiment [6] was “inactive” throughout.

With `CC1(C)CC(=O)c2c(C(F)(F)F)nn(-c3ccc(C(N)=O)c(NC4CCC(O)CC4)c3)c2C1` (configuration not stated), the Potency result in experiment [1], in experiment [5], in experiment [3], in experiment [4] and in experiment [6] was “inactive” each time.

As for `COc1ccc(-c2cc3nccn3c(Nc3ncccc3C(N)=O)n2)cc1OC`, the Potency result in experiment [1], in experiment [5], in experiment [3] and in experiment [4] was “inactive” in each case.

Consider `CCc1cccc(CC)c1NC(=O)N1Cc2[nH]nc(NC(=O)c3ccc(N4CCN(C)CC4)cc3)c2C1`, for which the Potency entry in experiment [1], in experiment [5], in experiment [3] and in experiment [4] was “inactive” in each case.

Consider `CCC(=O)N1CCN(c2ccc(-n3c(=O)ccc4cnc5ccc(-c6cnc7ccccc7c6)cc5c43)cc2C(F)(F)F)CC1`, for which the Potency entry in experiment [1] and in experiment [5] was “inactive” in each case. For the same compound, the activity change, negative = inhibition in experiment [3] is 2.1% [at 11.6 µM] (inactive). Also, the activity change, negative = thiol reactive in experiment [4] was -11% [at 11.5 µM] (inactive). The activity, negative = inhibition in experiment [6] is 4.43% [at 11.6 µM] (inactive).

`Cc1csc(-c2nnc(Nc3ccc(Oc4ncccc4-c4ccnc(N)n4)cc3)c3ccccc23)c1`: the Potency entry in experiment [1], in experiment [5], in experiment [3] and in experiment [4] was “inactive” in each case.

As to `COC(=O)[C@H](c1ccccc1Cl)N1CCc2sccc2C1`, the Potency entry in experiment [1] and in experiment [5] was “inactive” each time.

With `Cc1ccc2c(c1)C(=O)[C@]1(O)CCN(c3ccccc3)C1=N2`, the Potency entry in experiment [1], in experiment [5], in experiment [3], in experiment [4] and in experiment [6] was “inactive” in each case.

Take `Cc1ccccc1C(=O)c1ccc(Nc2ccc(Br)cc2N)cc1Cl`: the Potency result in experiment [1], in experiment [5], in experiment [3] and in experiment [4] was “inactive” each time.
